14 compounds from PubChem BioAssay (NCI) can be followed below.

Structures are written as SMILES. Compounds without any hit were thinned out: in the full panel of roughly 83,000, 20% have a hit.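 Cells were grown in 96-well plates and exposed to the test compound at a single concentration for 48 hours; results are reported as percent growth, with values below 10 considered active.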 A number with no mark means an inactive call. The source made the active and inactive calls.

Common to all, as to experiment: NCI-60 one-dose screen, 48 h (100 = growth as untreated, 0 = no growth, -100 = all killed)
Conditions in all cases: 10 µM

Experiment [1] deals with HCT-15 colon.
Experiment [2] relates to HT29 colon.
Experiment [3] concerns SNB-75 CNS.
For experiment [4], the system named is SNB-19 CNS.
Experiment [5] deals with PC-3 prostate.
For experiment [6], the system named is SK-MEL-5 melanoma.
The test system of experiment [7] is UACC-62 melanoma.
The test system of experiment [8] is LOX IMVI melanoma.
The test system of experiment [9] is SK-MEL-28 melanoma.
Experiment [10] relates to U251 CNS.

For `CCc1ccc(C2=NN(c3ccc(S(C)(=O)=O)cc3)C(=O)CC2)cc1`, the growth in [1] is 22.1%; in [2], 11.5%; in [3], 16.7%; in experiment [4], 51.5%; in experiment [5], 56.6%; in experiment [6], 10.7%. Moreover, the figures for the growth in experiment [7], in experiment [8] and in experiment [9] were 38%, 35% and 50.7%, respectively.
As to `CCOC(=O)CC(S(=O)(=O)c1ccccc1)S(=O)(=O)c1ccccc1`, the growth in experiment [1] was 93.4%; in experiment [2] it was 91%; in experiment [3] it was 96.2%; in experiment [4], 93.4%; in experiment [5], 97.7%; in experiment [6], 96.6%. In addition, the growth in [7] is 103%; in [8] it was 98.6%; in [9], 109%.
For the compound `CN(C)CCOc1ccccc1NC1=C(Cl)C(=O)C(Nc2ccccc2OCCN(C)C)=C(Cl)C1=O`, the growth in [1] is 79.7%; in [2], 15%; in experiment [3] it was 107%; in experiment [4], 93.9%; in [10] it was 68.6%; in [6] it was 93.6%. In addition, the growth in experiment [7] is 95.6%; in experiment [8], -65.7% (active); in [9], 109%.
Regarding `c1ccc(/C(=N\Nc2ccc3ccccc3n2)c2ccccn2)cc1`, the growth in experiment [1] was 25.7%; in experiment [2], 26.2%; in experiment [3] it was -9.74% (active); in experiment [4], 26.1%; in experiment [10], 7.94% (active); in experiment [6], -51.3% (active). The figures for the growth in experiment [7], in experiment [8] and in experiment [9] were -49.5% (active), -13.5% (active) and 20.5%, respectively.
Consider `COc1cc(C(=O)N2CCN(c3cc4c(cc3F)c(=O)c(C(=O)NO)cn4C3CC3)CC2)cc(OC)c1OC`, for which the growth is 106% in [1]; 105% in [2]; 96.3% in experiment [3]; 100% in [4]; 98.1% in [10]; 101% in [6]. Besides, the growth in experiment [7] is 95%; in [8] it was 94.1%; in experiment [9] it was 108%.
Turning to `CC(C)c1cc(N=O)cc(C(C)C)c1O`, the growth in experiment [1] was 98.4%; in experiment [2], 109%; in experiment [3] it was 99.9%; in experiment [4] it was 95.2%; in experiment [10], 98.5%; in experiment [6] it was 105%. Further, the growth in experiment [7] was 96.3%; in experiment [8], 96.1%; in [9], 105%.
For the compound `COc1ccc(-c2nn(-c3cccc(Cl)c3)cc2-c2cc(-c3cccs3)[nH]c(=S)n2)cc1`, the growth in experiment [1] was 45.7%; in experiment [2], 62.2%; in experiment [3], 67.4%; in [4], 44.7%; in experiment [5], 48.5%; in experiment [6], 52.2%. In addition, the growth in experiment [7] was 44.9%; in experiment [8] it was 43.4%; in experiment [9] it was 57.3%.
On to `O=C(Nc1ccccc1)Nc1ncnc2c1ncn2-c1ccccc1`, for which the growth is 85% in [1]; 75.2% in experiment [2]; 41.5% in [3]; 57.7% in experiment [4]; 48.9% in [10]; 67.7% in experiment [6]. Moreover, the growth was 91.8% in [7], 91% in experiment [8] and 94% in experiment [9].
As to `Nc1c(Br)cc(Br)c2c1[nH]c(=O)c1ccccc12`, the growth in experiment [1] was 75.2%; in experiment [2], 98.4%; in experiment [3], -33.9% (active); in experiment [4], 94.1%; in experiment [5] it was 80.3%; in [6], 71.3%. Also, the growth in experiment [7] is 87.6%; in experiment [8], 83.7%; in experiment [9], 86.8%.
Regarding `CC(=O)C1N=NCC1c1ccccc1` (stereo unspecified), the growth in experiment [1] is 96.9%; in experiment [2] it was 105%; in experiment [3] it was 92.1%; in experiment [4], 99.9%; in experiment [10] it was 110%; in experiment [6] it was 98.4%. The growth in experiment [7] was 83.8%; in [8], 103%; in experiment [9], 112%.
Consider `CCN(CCCNc1cc2c(c(N)c1S(=O)(=O)O)C(=O)c1ccccc1C2=O)c1ccccc1`, for which the growth in experiment [1] is 107%; in [2], 104%; in [3], 88.3%; in [4] it was 95.1%; in experiment [5] it was 87.1%; in [6], 95.2%. In addition, the results for the growth in [7], in experiment [8] and in [9] were 92.1%, 94.7% and 102%, respectively.
As for `CC(C)C1=C(O)C2=C(C(=O)C1=O)[C@@]1(C)CCCC(C)(C)[C@@H]1CC2`, the growth in [1] is 44.2%; in experiment [2] it was 99%; in [3], 78.5%; in experiment [4] it was 53.4%; in experiment [10], 50%; in experiment [6], 70.1%. The growth in [7] is 80%; in experiment [8], 56.9%; in experiment [9], 73.4%.
With `COC1OC(COS(=O)OC)C(O)C(O)C1OS(=O)OC` (stereo unspecified), the growth in experiment [1] is 96.5%; in experiment [2], 103%; in experiment [3], 105%; in experiment [4], 103%; in [10] it was 99.3%; in [6] it was 104%. For the same compound, the growth in [7] was 107%; in experiment [8] it was 100%; in experiment [9], 110%.
For the compound `CN(C)CCC1(c2ccccc2)CCN(C)C1=O` (stereo unspecified), the growth is 102% in [1]; 106% in experiment [2]; 95.8% in experiment [3]; 105% in experiment [4]; 99.7% in experiment [5]; 96.1% in [6]. In addition, the growth was 105% in [7], 102% in experiment [8] and 103% in [9].
